Assay results published in PubChem BioAssay AID1159580 (chemical genetic matrix, 2015).
Several values for one entry are separate records, joined by “and”; a condition that tells them apart may be missing. Equal entries are not always repeated. The campaign covered roughly 5,500 compounds. About 2,000 (36%) were called active. Another 18% or so got no clear call; they are omitted. Rule as the data show it: active = normalized growth mostly below about 0.91 (no sharp cut-off); inconclusive = no clear call, values can overlap the other calls; inactive = mostly above about 0.92. Some of the results follow.

Assay: chemical genetic growth profiling, strain panel (AID 1159580);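 also: tested at 20 µM; growth read once vehicle control cultures reached saturation at 30 °C; 1 = growth at the plate median or of vehicle wells; lower values mean less growth of the strain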
Conditions: S. cerevisiae deletion strains, growth OD

Measured: normalized growth

COc1ccc2c(c1OC)C(=O)O[C@H]2[C@H]1c2cc3c(cc2CCN1C)OCO3
inactive: locus YAL013W, strain DEP1, stronger effect = lower value 0.997 | locus YAL021C, strain ccr4, stronger effect = lower value 0.987 | locus YAL026C, strain drs2, stronger effect = lower value 1.01 | locus YAL030W, strain snc1, stronger effect = lower value 1 | locus YBL061C, strain skt5, stronger effect = lower value 0.997 | locus YBR009C, strain hhf1, stronger effect = lower value 1.01 | locus YBR021W, strain FUR4, stronger effect = lower value 1 | locus YBR023C, strain chs3, stronger effect = lower value 0.988 | locus YBR171W, strain sec66, stronger effect = lower value 0.988 | locus YBR229C, strain ROT2, stronger effect = lower value 1.01 | locus YBR231C, strain swc5, stronger effect = lower value 1 | locus YBR279W, strain paf1, stronger effect = lower value 0.995 | locus YCL011C, strain gbp2, stronger effect = lower value 1 | locus YCL016C, strain dcc1, stronger effect = lower value 1 | locus YCL029C, strain bik1, stronger effect = lower value 1.02 | locus YCL061C, strain MRC1, stronger effect = lower value 1 | locus YCL069W, strain vba3, stronger effect = lower value 1 | locus YCR088W, strain abp1, stronger effect = lower value 1.01 | locus YDL005C, strain med2, stronger effect = lower value 0.997 | locus YDL035C, strain GPR1, stronger effect = lower value 1 | locus YDL040C, strain nat1, stronger effect = lower value 0.991 | locus YDL074C, strain BRE1, stronger effect = lower value 1.01 | locus YDL101C, strain DUN1, stronger effect = lower value 1.02 | locus YDL134C, strain PPH21, stronger effect = lower value 1 | locus YDL185W, strain tfp1, stronger effect = lower value 1 | locus YDL192W, strain arf1, stronger effect = lower value 1.01 | locus YDR001C, strain nth1, stronger effect = lower value 0.999 | locus YDR069C, strain doa4, stronger effect = lower value 1 | locus YDR101C, strain arx1, stronger effect = lower value 1 | locus YDR137W, strain rgp1, stronger effect = lower value 0.988 | locus YDR150W, strain NUM1, stronger effect = lower value 1 | locus YDR159W, strain sac3, stronger effect = lower value 0.989 | locus YDR162C, strain NBP2, stronger effect = lower value 0.966 | locus YDR195W, strain ref2 0.998 | locus YDR297W, strain sur2, stronger effect = lower value 1 | locus YDR318W, strain mcm21, stronger effect = lower value 1.01 | locus YDR334W, strain swr1, stronger effect = lower value 1 | locus YDR335W, strain msn5, stronger effect = lower value 0.989 | locus YDR388W, stronger effect = lower value 1.01 | locus YDR392W, strain spt3, stronger effect = lower value 0.928 | locus YDR502C, strain sam2, stronger effect = lower value 1 | locus YEL003W, strain gim4, stronger effect = lower value 0.998 | locus YEL037C, strain rad23, stronger effect = lower value 0.99 | locus YEL061C, strain CIN8 (second series), stronger effect = lower value 0.991 | locus YEL061C, strain CIN8, stronger effect = lower value 0.991 | locus YER015W, strain faa2, stronger effect = lower value 1 | locus YER016W, strain bim1, stronger effect = lower value 0.997 | locus YER110C, stronger effect = lower value 1.01 | locus YER111C, strain swi4, stronger effect = lower value 0.993 | locus YER155C, strain BEM2 (second series), stronger effect = lower value 0.994 | locus YER155C, strain BEM2, stronger effect = lower value 0.992 | locus YER167W, strain BCK2, stronger effect = lower value 1.01 | locus YFR010W, strain ubp6, stronger effect = lower value 1.01 | locus YGL078C, strain dbp3, stronger effect = lower value 1.01 | locus YGL086W, strain mad1, stronger effect = lower value 1 | locus YGL167C, strain pmr1, stronger effect = lower value 0.997 | locus YGL173C, strain kem1, stronger effect = lower value 0.993 | locus YGL227W, strain vid30, stronger effect = lower value 0.993 | locus YGL240W, strain doc1, stronger effect = lower value 1 | locus YGL248W, strain PDE1, stronger effect = lower value 1.01 | locus YGL253W, strain hxk2, stronger effect = lower value 0.994 | locus YGR078C, strain PAC10, stronger effect = lower value 0.992 | locus YGR135W, strain pre9, stronger effect = lower value 0.996 | locus YGR229C, strain SMI1, stronger effect = lower value 0.99 | locus YGR252W, strain gcn5, stronger effect = lower value 0.953 | locus YHR013C, strain ard1, stronger effect = lower value 0.974 | locus YHR027C, strain rpn1, stronger effect = lower value 0.992 | locus YHR030C, strain SLT2, stronger effect = lower value 1.01 and 1.04 | locus YHR079C, strain IRE1 (second series), stronger effect = lower value 1.02 | locus YHR079C, strain IRE1, stronger effect = lower value 1.05 | locus YHR094C, strain hxt1, stronger effect = lower value 1.01 | locus YHR129C, strain ARP1, stronger effect = lower value 1.02 | locus YHR142W, strain chs7, stronger effect = lower value 0.995 | locus YHR200W, strain rpn10, stronger effect = lower value 1 | locus YIL066C, strain RNR3, stronger effect = lower value 1 | locus YIL073C, strain SPO22, stronger effect = lower value 0.997 | locus YIL125W, strain kgd1, stronger effect = lower value 1.01 | locus YIR030C, strain dcg1, stronger effect = lower value 1.02 | locus YJL092W, strain hpr5, stronger effect = lower value 0.999 | locus YJL095W, strain BCK1 (second series), stronger effect = lower value 1 | locus YJL095W, strain BCK1, stronger effect = lower value 1.02 | locus YJL115W, strain asf1, stronger effect = lower value 0.995 | locus YJL129C, strain trk1, stronger effect = lower value 0.992 | locus YJL134W, strain LCB3, stronger effect = lower value 1 | locus YJL154C, strain vps35, stronger effect = lower value 0.997 | locus YJL164C, strain tpk1, stronger effect = lower value 0.991 | locus YJL166W, strain qcr8, stronger effect = lower value 0.994 | locus YJL168C, strain set2, stronger effect = lower value 1.01 | locus YJL187C, strain SWE1 (second series), stronger effect = lower value 1.01 | locus YJL187C, strain SWE1, stronger effect = lower value 0.999 | locus YJR043C, strain POL32, stronger effect = lower value 1.01 | locus YJR066W, strain TOR1, stronger effect = lower value 0.976
